A selection: hits, their analogues and other compounds. The true share with any hit is near 3.6%.
TGFb inhibitor: TGF-b pathway inhibition | AID 588855 | Potency, µM (top dose mostly 46.1 µM), most hits filed as inhibitors | 410,000 compounds, 1.2% hits | HepG2 CAGA-GFP TGF-b/SMAD3 reporter, GFP fluorescence, 18 h; TGF-beta stimulated, 500 pg/mL final; note: nearly all actives have a fitted effect of over 65% in size
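First, reporter cells (HEPG2 CAGA-GFP) rested 2 h at 37 degrees C. Next, compounds were pinned in and TGF-beta added to 500 pg/mL final. After 18 h, GFP was imaged per cell and summed per well.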
Nrf2 inh: Nrf2 pathway inhibition; A549 ARE-Fluc reporter, luciferase luminescence, 18-24 h; Potency, µM (doses to about 46 µM), hits mostly inhibitors; 360,000 compounds, 2.1% hits; note: nearly all actives have a fitted effect of over 60% in size
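Two sequential reads on A549 ARE_Fluc cells exposed to compound for 18-24 h: a CellTiter-Fluor fluorescence read for viability, then a luciferase luminescence read for Nrf2/ARE activity.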
Nrf2 ARE act: Nrf2 pathway activation; Potency, µM (series often up to 46.1 µM), actives largely listed as activators; 410,000 compounds, 0.31% hits; AID 624171; AREc32 ARE-luciferase reporter (MCF7-derived line), luminescence, 24 h; note: nearly all actives have a fitted effect of over 65% in size
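Luciferase luminescence (Steady-Glo, 30 min at room temperature) served as the read-out of ARE activation in AREc32 cells treated with compounds for 24 hr at 37 deg C.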
A549 viability: kills or reduces viability of A549 cells in Nrf2 counter-screen; A549 ARE-Fluc cells, CellTiter-Fluor viability, 18-24 h; Potency, µM (series often up to 46 µM), most hits filed as inhibitors; 390,000 compounds, 0.16% hits
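A549 ARE_Fluc cells in 5% FBS OPTI-MEM were exposed to compounds in concentration-response for 18-24 h at 37 deg C. Viability was read by CellTiter-Fluor fluorescence (Ex 405/Em 525) after 30 min, before the luciferase read.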
HepG2 tox: HepG2 cytotoxicity, counter-screen for TGF-b inhibitors | AID 588856 | 410,000 compounds, 0.76% hits | Potency, µM (titrated, usually from 46.1 µM), actives largely listed as cytotoxic | HepG2 CAGA-GFP viability, ATP luminescence, 18 h
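CellTiter-Glo luminescence gave cytotoxicity after 18 hours at 37 degrees C. The cells were HepG2 CAGA-GFP in 1% FBS DMEM, stimulated with 500 pg/mL TGF-beta after compound addition. %Activity was normalised to no-cell wells (complete cell-killing) and DMSO (no toxicity), and curves were fitted and classified.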
Hits are given with their value; – = inactive; ? = inconclusive; · = no result given; [ ] = dose if it differs, or a comment. Calls come from the whole dose curve; as a rule, active = well fitted curve in the direction sought with a large enough effect; inconclusive = small, poorly fitted or top-dose-only effect, or another doubt; inactive = no such curve, though single readings can be large; an effect the other way counts as inactive or inconclusive.

SMILES | TGFb inhibitor | Nrf2 inh | Nrf2 ARE act | A549 viability | HepG2 tox
COc1ccc(NC(=O)c2cc(C)no2)cc1Cl | – | – | – | – | –
CCn1c(SCC(=O)c2[nH]c(C)c(C(C)=O)c2C)nnc1-c1cccs1 | – | ? | – | – | –
COc1ccc(NC(=O)CCNC(=O)c2ccc([N+](=O)[O-])cc2)cc1S(=O)(=O)N1CCCCC1 | – | ? | – | – | –
Cc1cc(NC(=O)Cc2ccccc2)c2ccccc2n1 | – | 9.2µM | – | – | –
O=C(N/N=C/c1ccccn1)c1cc(-c2ccc(Cl)cc2)nc2ccccc12 | ? | 9.2µM | – | ? | –
O=C(NCC(c1cccs1)N1CCOCC1)c1ccccc1NS(=O)(=O)c1cccc([N+](=O)[O-])c1 (configuration not stated) | ? | 21µM | – | ? | –
Cc1noc(/C=C/c2cccs2)c1S(=O)(=O)N1CCC(C(=O)Nc2ccc(F)c(Cl)c2)CC1 | 6.3µM | ? | – | – | –
O=C(CCN1CCCCC1)c1ccc2c(c1)OCCO2 | ? | – | 18µM | – | –
Cc1ccc(-c2nnn(CC(=O)Nc3ccccc3-c3ccccc3)n2)c(-n2cnnn2)c1 | – | – | – | – | –
CCOc1ccc(C(=O)n2cnnc2N)cc1 | – | 13µM | – | – | –
O=C(c1ccccc1)c1ccc(CN2C(=O)c3ccccc3C2=O)o1 | – | – | – | – | –
COc1ccc(N(Cc2ccccc2)C(=O)c2nc(S(C)(=O)=O)ncc2Cl)cc1 | 2µM | ? | ? | ? | –
CC(=O)N1CCc2c(sc(NC(=O)Cc3ccc(F)cc3)c2C(N)=O)C1 | – | – | – | – | 11.2µM
Cc1cc(C(=O)COC(=O)c2ccccc2O)c(C)n1Cc1cccs1 | – | 6.5µM | – | ? | –
O=C(Cc1csc(-c2cccc(Cl)c2)n1)Nc1cccc(S(=O)(=O)NC2=NCCC2)c1 | – | 23µM | – | – | –
CCOC(=O)c1c(-c2ccc(OC)cc2)oc2ccc(OCc3ccc(Br)cc3)cc12 | – | – | – | – | –
Cc1ccccc1OCCCCn1c(CO)nc2ccccc21 | – | 23µM | – | – | –
COc1ccc(-c2noc(CCC(=O)Nc3cccc(C)c3)n2)cc1 | – | ? | – | – | –
Brc1cccc(CNCc2cccs2)c1 | – | – | – | – | –
CCCCC(CCCC)=N/N=C/c1c(O)n(CC)c2cc(C3=NNC(=O)CC3)ccc12 | – | – | – | – | –
c1cc(C2CCN(Cc3nc(-c4ccc5c(c4)OCO5)no3)CC2)ccn1 | – | 16µM | – | – | –
O=C(CCCN1C(=O)/C(=C/c2ccccc2OC(F)F)SC1=S)Nc1cccnc1 | ? | – | ? | ? | –
CSC1(SC2=NCCN2)SC2(NCCN2)S1 | 13µM | 8.2µM | – | 7.3µM | –
C[C@@H](CSc1ccccc1)CN1CC[C@H](C(C)(C)C)CCC1=O | ? | – | – | – | –
CS/C(=N\S(=O)(=O)c1cccs1)Nc1cccc(Cl)c1C | – | – | –[9.22 µM] | – | –
SMILES | TGFb inhibitor | Nrf2 inh | Nrf2 ARE act | A549 viability | HepG2 tox
CCc1ccccc1NC(=O)c1noc(C(C)C)c1[N+](=O)[O-] | – | – | ? | – | –
C#CCOCCOCCOCCNc1nc(N2CCN(C(=O)CCCCCCCCCCNC(=O)[C@H]([C@@H](C)CC)n3cc(CCCCCN)nn3)CC2)nc(N2CCN(C(=O)CCCCCCCCCCNC(=O)[C@H](CCCCN)n3cc(CCCC(=O)O)nn3)CC2)n1 | 7.1µM | – | – | – | –
COc1cccc(-c2sc3ccc(OC)cc3c2C#CC(C)(C)O)c1 | 16µM | – | – | – | –
COc1ccccc1NC(=O)Cc1c(F)cccc1Cl | – | – | – | – | –
O=C(Nc1cc(F)ccc1F)C1CCCN1S(=O)(=O)c1cccc2nsnc12 (configuration not stated) | ? | – | – | – | –
Nc1cccc2nsnc12 | – | – | – | – | –
C=CC(=O)Nc1cccc(N(C)c2ccnc(Nc3ccc(N4CCN(C)CC4)cc3)n2)c1 | 5.01µM | ? | – | 1.03µM | –
O=C(Cc1cccs1)N1CCN(c2nc(-c3ccc(Cl)cc3)cs2)CC1 | – | 18µM | – | – | –
CC(=O)Oc1ccc(NC(=O)Cc2ccccc2)c(C(=O)O)c1 | – | – | – | – | –
Cc1nc([N+](=O)[O-])cn1CC(=O)c1ccccc1 | – | – | – | – | –
CC(=O)NC(c1cc(Cl)c2ccccc2c1O)C(C)C (configuration not stated) | – | – | – | – | –
Cc1cc(Nc2nnnn2-c2ccccc2)n(-c2ccc(Cl)cc2)n1 | 12.6µM | ? | – | ? | 2.82µM
Cc1ccc(C)c(N2CCN(C(=O)c3cnn(C(C)(C)C)c3C3CCN(C(=O)OC(C)(C)C)CC3)CC2)c1 | – | 20.6µM | – | – | –
CC1(C)N=C(N)N=C(N)N1c1ccc(OCC(=O)N2CCOCC2)c(Cl)c1 | – | · | – | · | 0.1µM
O=C(Cc1cccs1)Nc1cccc(-c2nc3cc4ccccc4cc3[nH]2)c1 | 11µM | ? | – | ? | –
Cc1[nH]c2ccccc2c1SCc1nnc(SCc2ccccc2)n1C | – | 25.9µM | – | – | –
COCCCN1C(=O)C(=O)/C(=C(/O)c2ccc(OC(C)C)cc2)C1c1cccnc1 (configuration not stated) | – | – | – | – | –
Cc1cccc(NC(=S)NCCSc2ccc(Cl)cc2)c1 | ? | ? | – | – | 2.5µM
O=C(Nc1cccc(S(=O)(=O)NC2=NCCC2)c1)c1ccc(C(F)(F)F)cc1 | – | 18µM | – | – | –
CC(=O)Nc1cccc(NC(=O)Cc2cccs2)c1 | – | – | – | ? | –
CN(c1ccccc1)S(=O)(=O)c1nnc(NC(=O)COc2ccccc2F)s1 | – | – | – | – | –
C=CC[n+]1c(-c2ccc(OCC)cc2)csc1NNC(=O)Nc1ccccc1 | ? | 15µM | – | – | –
Nc1cc2c(cc1Br)[nH]c(=O)c1ccccc12 | 10µM | ? | – | – | –
Cc1ccc(-n2nc3c(=O)n(CC(=O)NCCCc4ccccc4)nc(C)c3c2C)cc1 | ? | ? | – | – | –
N=C1/C(=C/c2ccc(OCc3ccccc3F)cc2)C(=O)N=C2SC(CC(=O)N3CCOCC3)=NN12 | – | – | – | – | –
SMILES | TGFb inhibitor | Nrf2 inh | Nrf2 ARE act | A549 viability | HepG2 tox
COc1ccc(C(=O)N2CCC(c3nc(-c4ccc(S(=O)(=O)N5CCCC5)cc4)no3)CC2)cc1 | – | 21µM | – | ? | –
O=C1C(Cl)=C(NCCCO)C(=O)c2ccccc21 | ? | · | – | – | –
C(=Nc1ccccc1)c1ccc[nH]1 | – | – | – | – | –
Cc1cccc(NC(=O)c2ccc([N+](=O)[O-])o2)n1 | ? | – | – | – | 25µM
C/C(=N\NC1=NCCN1)c1ccc(N)c([N+](=O)[O-])c1 | – | – | – | – | –
Nc1nc(-c2ccccc2)c(N=Nc2cccc3ccccc23)s1 | 11µM | – | – | 16µM | –

Compound activity: PubChem BioAssay, National Center for Advancing Translational Sciences (NCATS)
